# In PubChem BioAssay:
# Calls of active or inactive are those of the source. Unless noted, how the calls were made is not given here.
# Legend:
# [1] = HepG2 liver cancer cell viability effects, profiling panel, resazurin fluorescence, 24 h, PK04 Diversity Set (AID 1172); conditions: higher = more signal
# [2] = basal S. cerevisiae growth modulation, no modifier, primary screen, OD600, strain BY4716, 24 h, basal condition (AID 1173); conditions: OD600, 24 h, higher = more signal, called active from +8 up or from −8 down
# [3] = MM1S myeloma cell viability, profiling panel, resazurin fluorescence, basal, 24 h, PK04 Diversity Set (AID 1174); conditions: higher = more signal, called active from +8 up or from −8 down;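 further: MM1S multiple myeloma cell line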
# [4] = target: Dihydroorotate dehydrogenase (quinone), mitochondrial (Plasmodium falciparum (isolate 3D7)) (UniProt Q08210); experiment: PfDHODH enzyme inhibitors, primary screen, biochemical, C-terminal His tag, absorbance 600 nm (AID 1175); conditions: DCIP absorbance 600 nm, higher = more signal, called active from +8 up or from −8 down;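 further: recombinant parasite enzyme with a five histidine tag at its C terminus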
# Chain of Dihydroorotate dehydrogenase (quinone), mitochondrial (Plasmodium falciparum (isolate 3D7)) (Q08210 whole entry, looked up): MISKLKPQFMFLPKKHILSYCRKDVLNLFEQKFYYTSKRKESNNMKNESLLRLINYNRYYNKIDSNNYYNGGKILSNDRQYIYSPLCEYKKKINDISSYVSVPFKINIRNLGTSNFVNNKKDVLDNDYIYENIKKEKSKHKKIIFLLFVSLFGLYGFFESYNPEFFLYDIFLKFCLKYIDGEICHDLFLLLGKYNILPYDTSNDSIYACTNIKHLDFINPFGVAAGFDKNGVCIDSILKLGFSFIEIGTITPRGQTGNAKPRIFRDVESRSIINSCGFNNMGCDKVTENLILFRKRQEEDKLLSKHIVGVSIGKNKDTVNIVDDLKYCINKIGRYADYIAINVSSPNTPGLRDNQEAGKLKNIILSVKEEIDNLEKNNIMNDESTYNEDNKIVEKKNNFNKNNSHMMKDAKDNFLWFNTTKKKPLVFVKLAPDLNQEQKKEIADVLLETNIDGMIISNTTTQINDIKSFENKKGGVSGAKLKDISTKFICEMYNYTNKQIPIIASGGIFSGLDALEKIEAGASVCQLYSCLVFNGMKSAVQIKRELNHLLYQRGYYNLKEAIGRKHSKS
# [5] = P. aeruginosa biofilm formation inhibitors, primary screen, strain PAO1, LB-PBS medium, absorbance 600 nm (AID 1176); conditions: P. aeruginosa PAO1 growth/biofilm, A600, 12 h; higher = more signal
# [6] = S. cerevisiae RM11-1a growth modifiers, primary screen, strain RM11-1a, OD600, basal, 24 h (AID 1177); conditions: OD600, 24 h, higher = more signal, called active from +8 up or from −8 down;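 further: cultures grown under basal conditions with no added stressor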
# [7] = E. coli acrAB mutant growth effects, primary screen, E. coli filamentation inducers, strain DRC39, OD650, 24 h (AID 1178); conditions: higher = more signal, called active from +8 up or from −8 down;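 further: growth measured as culture turbidity by optical density at 650 nm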
# [8] = E. coli acrAB mutant growth effects, primary screen, E. coli filamentation inducers, strain DRC39, OD650, 48 h (AID 1179);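 further: screen aims at cell division blockers that make cells filament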; conditions: E. coli DRC39 delta-acrAB growth, higher = more signal, called active from +8 up or from −8 down
# [9] = RPMI8226 myeloma cell viability, profiling panel, resazurin fluorescence, basal, 24 h, PK04 Diversity Set (AID 1180); conditions: higher = more signal;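 further: RPMI8826 multiple myeloma cell line at 5000 cells per well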
# [10] = target: E3 ubiquitin-protein ligase XIAP (Homo sapiens) (UniProt P98170); experiment: XIAP binders, primary screen, biophysical, small-molecule microarray, fluorescence 635 nm (AID 1181); conditions: small-molecule microarray binding, higher = more signal;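 further: score merges 667 nm emission and signal to noise over triplicate slides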
# Chain of E3 ubiquitin-protein ligase XIAP (Homo sapiens) (P98170 whole entry, looked up): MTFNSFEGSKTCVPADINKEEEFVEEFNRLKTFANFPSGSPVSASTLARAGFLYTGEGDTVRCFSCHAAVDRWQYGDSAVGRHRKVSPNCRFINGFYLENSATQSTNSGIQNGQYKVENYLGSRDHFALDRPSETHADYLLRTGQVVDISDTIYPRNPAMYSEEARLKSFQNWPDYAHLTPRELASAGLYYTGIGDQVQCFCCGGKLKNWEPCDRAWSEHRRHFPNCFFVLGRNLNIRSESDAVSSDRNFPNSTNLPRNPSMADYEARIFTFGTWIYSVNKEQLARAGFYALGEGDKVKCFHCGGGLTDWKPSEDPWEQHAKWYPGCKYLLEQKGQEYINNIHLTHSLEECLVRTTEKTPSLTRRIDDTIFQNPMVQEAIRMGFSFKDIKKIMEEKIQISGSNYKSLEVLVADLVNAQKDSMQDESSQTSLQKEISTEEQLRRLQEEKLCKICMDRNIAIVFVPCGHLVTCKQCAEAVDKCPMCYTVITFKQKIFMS
# [11] = test system: XIP peptide (Xip251-270) binding; experiment: small-molecule binders of XIP peptide, primary screen, biochemical, small-molecule microarray, fluorescence 635/667 nm, 0.1 µg/mL protein (AID 1182); conditions: fluorescent protein binding, 635 nm, higher = more signal, called active from +8 up or from −8 down
# XIP peptide (Xip251-270) = experiment: small-molecule binders of XIP peptide, primary screen, biochemical, small-molecule microarray, fluorescence 635/667 nm, 0.5 µg/mL protein (AID 1183); conditions: small-molecule microarray binding, fluorescence 635 nm; higher = more signal
# [12] = Plasmodium falciparum growth inhibition, primary screen, strain 3D7, DAPI fluorescence, 100 nL (AID 1184);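 further: parasites grown inside human red blood cells in medium with human serum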; conditions: P. falciparum 3D7 growth, 3 d, higher = more signal
# [13] = target: Homeobox protein Hox-A13 (Mus musculus) (UniProt Q62424); experiment: inhibitors of HoxA13-DNA binding, primary screen, biochemical, fluorescence polarization, labeled oligonucleotide (AID 1185); conditions: 15 min, higher = more signal, called active from +8 up or from −8 down
# Chain of Homeobox protein Hox-A13 (Mus musculus) (Q62424 whole entry, looked up): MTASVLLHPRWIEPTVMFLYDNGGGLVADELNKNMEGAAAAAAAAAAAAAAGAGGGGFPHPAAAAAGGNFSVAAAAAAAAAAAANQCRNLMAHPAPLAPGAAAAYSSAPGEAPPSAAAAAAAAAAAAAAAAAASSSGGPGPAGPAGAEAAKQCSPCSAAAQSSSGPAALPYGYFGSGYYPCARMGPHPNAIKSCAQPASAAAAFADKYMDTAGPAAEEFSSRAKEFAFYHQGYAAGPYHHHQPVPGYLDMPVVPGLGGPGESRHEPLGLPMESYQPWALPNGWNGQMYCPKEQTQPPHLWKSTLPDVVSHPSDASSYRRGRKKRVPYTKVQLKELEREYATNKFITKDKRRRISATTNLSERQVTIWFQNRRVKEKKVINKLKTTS
# [14] = inhibitors of hydroxyurea-induced Chk1 phosphorylation, primary screen, imaging, HeLa, phospho-Chk1 antibody, percent positive cells (AID 1186); conditions: hydroxyurea-induced phospho-Chk1 immunofluorescence imaging, higher = more signal
# [15] = inhibitors of hydroxyurea-induced Chk1 phosphorylation, primary screen, imaging, HeLa, phospho-Chk1 nuclear intensity (AID 1187); conditions: hydroxyurea-induced phospho-Chk1 immunofluorescence imaging, higher = more signal
SMILES,z-score [1],z-score [2],z-score [3],composite z-score [4],z-score [5],z-score [6],z-score [7],z-score [8],z-score [9],composite z-score [10],composite z-score [11],composite z-score (XIP peptide (Xip251-270)),z-score [12],z-score [13],z-score [14],z-score [15]
C=CC1(C(=O)OC)CC=C(C(=O)OC)CC1 (stereo not given),0.249,0.489 (inactive),0.501 (inactive),-2.11 (inactive),0.201 (inactive),-0.834 (inactive),-0.233 (inactive),1.19 (inactive),1.08,-0.248,0.552 (inactive),0.992,0.928,-1.09 (inactive),-1.36 (inactive),-1.26 (inactive)
CCCCN1CC=CC23O[C@@H]4C=CCCOC(=O)C4[C@H]2C(=O)N(CCCCCCO)[C@@H]3C1=O (stereo not given in full),0.0635,0.254 (inactive),-0.846 (inactive),-1.01 (inactive),-0.14 (inactive),0.308 (inactive),0.013 (inactive),0.383 (inactive),-0.461,-0.141,0.249 (inactive),0.847,-0.35,-4.29 (inactive),0.809 (inactive),0.79 (inactive)
CCOC(=O)[C@H]1C/C=C/C[C@H](C(=O)OCC)C(=O)O[C@H]2[C@@H](OC)O[C@H](CO)[C@@H](OC(=O)c3c(OC)cccc3OC)[C@@H]2OC1=O,-3.51,-0.964 (inactive),-3.73 (inactive),-0.232 (inactive),0.498 (inactive),0.996 (inactive),0.0332 (inactive),0.328 (inactive),-3.51,-0.102,0.676 (inactive),0.709,0.754,-3 (inactive),-0.0052 (inactive),-0.142 (inactive)
CCC[C@@H]1C[C@@]1(CCC)[C@@H](NS(=O)(=O)c1cccc2cccnc12)c1ccc(Cl)cc1,-0.0373,1.43 (inactive),-0.151 (inactive),0.283 (inactive),0.908 (inactive),1.24 (inactive),-0.251 (inactive),-0.0357 (inactive),-0.0909,0.0999,0.0535 (inactive),-0.271,-0.586,-0.392 (inactive),0.555 (inactive),0.618 (inactive)
CCCCCN1CC=CC23O[C@@H]4/C=C\CCC(C)OC(=O)C4[C@H]2C(=O)N(C(C)CO)[C@@H]3C1=O (stereo not given in full),0.194,0.142 (inactive),-0.139 (inactive),0.005 (inactive),-0.0153 (inactive),0.449 (inactive),0.866 (inactive),0.657 (inactive),1.07,-0.127,0.176 (inactive),0.0664,-0.107,-4.77 (inactive),-0.808 (inactive),-0.732 (inactive)
COCC(=C=CC[C@@H](O)c1cccc(OCCO)c1)C[C@@H](O)c1ccccn1,0.353,-0.449 (inactive),0.423 (inactive),-1.61 (inactive),-0.353 (inactive),0.0156 (inactive),0.947 (inactive),0.604 (inactive),0.973,0.0471,1.36 (inactive),0.141,-1.2,-4.8 (inactive),-1.08 (inactive),-0.725 (inactive)
C=CC[C@@]12N=C(c3ccc(OCCCO)cc3)O[C@@H]1c1ccccc1N(C)C2=O,-0.0241,-0.926 (inactive),-2.53 (inactive),0.579 (inactive),0.0684 (inactive),1.46 (inactive),0.817 (inactive),1.18 (inactive),-0.912,0.368,0.535 (inactive),0.759,-1.9,-4.57 (inactive),0.221 (inactive),0.444 (inactive)
CC(C)(C)OC(=O)CC[C@]1(C(=O)N2CCOCC2)N=C(c2ccc(OCCCO)cc2)O[C@H]1c1ccccc1N=[N+]=[N-],0.548,-0.515 (inactive),-0.095 (inactive),-0.793 (inactive),-0.0684 (inactive),0.207 (inactive),0.453 (inactive),0.314 (inactive),0.187,0.115,0.472 (inactive),0.472,-2.28,-5.38 (inactive),-0.112 (inactive),0.0839 (inactive)
COCCOC(=O)N1C(=O)[C@@]2(c3ccccc31)[C@H](c1ccc(O)cc1)N1[C@H](c3ccccc3)[C@H](c3ccccc3)OC(=O)[C@H]1[C@@H]2C(=O)Nc1nc2ccccc2s1,-0.175,0.183 (inactive),-1.1 (inactive),0.553 (inactive),0.995 (inactive),0.941 (inactive),0.411 (inactive),1.37 (inactive),-0.456,-0.02,0.343 (inactive),0.78,0.194,-0.526 (inactive),-0.0228 (inactive),0.221 (inactive)
CC(C)C(CO)N1C(=O)[C@@H]2C3C(=O)OCCC/C=C\[C@H]3OC23C=CCN(CCN2CCOCC2)C(=O)[C@@H]13 (stereo not given in full),-0.723,0.384 (inactive),-0.686 (inactive),-3.09 (inactive),0.109 (inactive),-0.0505 (inactive),1.01 (inactive),0.566 (inactive),-0.586,0.0191,-0.0949 (inactive),-0.816,1.17,-7 (inactive),0.248 (inactive),-0.0469 (inactive)
